From PubChem BioAssay (NCATS)
Records with an inconclusive call do not appear. The source made the active and inactive calls. The call rests on the fitted dose curve; in most records, active means well fitted curve in the direction sought with a large enough effect; inconclusive means small, poorly fitted or top-dose-only effect, or another doubt; inactive means no such curve, though single readings can be large; an effect the other way counts as inactive or inconclusive.

Tests used:
[1] = target: Calcium and integrin-binding protein 1 (Homo sapiens) (UniProt Q99828); assay: Primary qHTS for Identification of Calcium Integrin Binding Protein 1 (CIB1) Competitor (AID 1508620);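 further: GST tagged CIB1 binding a fluorescein labelled alphaIIb integrin peptide tracer; top concentration of the series differs between compounds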
Procedure, shortened: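 Fluorescence polarization competition: CIB1-GST (1 uM final) preincubated with compound 15 min at room temperature, then FITC-labeled alphaIIb peptide (100 nM final) added for another 15 min. Polarization read at Ex 480/Em 540.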

[2] = Primary qHTS for inhibitors of nuclear receptor binding SET domain protein 2 (NSD2) in an isogenic RCH-ACV NSD2 p.E1099K mutant (9B) (AID 1645876); further: nearly all actives have a fitted effect of over 70% in size
[3] = Primary qHTS for inhibitors of nuclear receptor binding SET domain protein 2 (NSD2) in an RCH-ACV wild type WT cells (2C) (AID 1645877); further: nearly all actives have a fitted effect of over 70% in size
On the % scale 0 is the no-effect control and ±100 the full control effect.

Sequence of Calcium and integrin-binding protein 1 (Homo sapiens) (Q99828 whole entry, looked up): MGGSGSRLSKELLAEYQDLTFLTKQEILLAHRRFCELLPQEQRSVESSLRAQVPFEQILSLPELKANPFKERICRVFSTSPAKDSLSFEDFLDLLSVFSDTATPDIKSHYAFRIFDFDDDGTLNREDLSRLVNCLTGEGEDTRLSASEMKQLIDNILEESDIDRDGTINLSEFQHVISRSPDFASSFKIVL

CC(C)=CCc1cc(O[C@@H]2O[C@H](CO[C@@H]3OC[C@](O)(CO)[C@H]3O)[C@@H](O)[C@H](O)[C@H]2O)ccc1O
inactive: Potency [1] | Potency [2] | Potency [3]

CC1CC2OCC3(O)CCC(O)C(C14CC(c1ccoc1)OC4=O)C23CO (configuration not stated)
inactive: Potency [1] | Potency [2] | Potency [3]

COc1c2c(c(C)c3c1C(=O)OC3)OC1(C)CC(O)C34OC(O)(CCC3(C)C1C2)OC4(C)C (configuration not stated)
inactive: Potency [1] | Potency [2] | Potency [3]

NC1Nc2ccccc2C1(N)CC1NC(=O)C(Cc2ccccc2)NC(=O)C(Cc2ccccc2)NC1=O (configuration not stated)
inactive: Potency [1] | Potency [2] | Potency [3]

C=C1C2(C)CC3C4(C)OC(C5OC56C4=CC(=O)OC6(C)C)C3(C)C13C(=O)OC(C)C3(O)C2=O (configuration not stated)
inactive: Potency [1] | Potency [2] | Potency [3]

CC1(C)CC[C@]2(C(=O)O)CC[C@]3(C)C(=CCC4[C@@]5(C)C[C@@H](O)[C@H](O)[C@](C)(CO)C5CC[C@]43C)[C@@H]2[C@@H]1O (some centres not stated)
inactive: Potency [1] | Potency [2] | Potency [3]

C=C1CC[C@H]2[C@@](C)(CCC(O)[C@@]2(C)CO)[C@@H]1/C=C/C(=C\C(=O)O)C(=O)O (some centres not stated)
inactive: Potency [1] | Potency [2] | Potency [3]

CC(C)=C1CC2C(CCC2(C)O)C(C)(O)CC1=O (configuration not stated)
inactive: Potency [1] | Potency [2] | Potency [3]

CC1=CCC[C@@H]2[C@@](C)(CCc3ccoc3)[C@H](C(=O)O)CC[C@@]12C
inactive: Potency [1] | Potency [2] | Potency [3]

CC1(C)CC[C@]2(C(=O)O[C@@H]3O[C@H](CO)[C@@H](O)[C@H](O)[C@H]3O)CC[C@]3(C)C(=CCC4[C@@]5(C)CC[C@H](O[C@@H]6O[C@H](C(=O)O)[C@@H](O)[C@H](O)[C@H]6OC6OC(CO)C(O)C(O)C6O)C(C)(C)C5CC[C@]43C)[C@@H]2C1 (some centres not stated)
inactive: Potency [1] | activity change, negative = viability loss [2] 0.32% [at 9.23 µM] | activity change, negative = cell killing [3] -5.08% [at 9.23 µM]

CC1=C(C)C(=O)OC(C(C)C2C(O)CC3C4C5OC5C5(O)CC(OC6OC(CO)C(OC7OC(C)C(O)C(O)C7O)C(O)C6O)CC(O)C5(C)C4CCC32C)C1 (configuration not stated)
inactive: Potency [1] | Potency [2] | Potency [3]

COC(=O)C1=COC(OC2OC(CO)C(O)C(O)C2O)C2C(COC(=O)/C=C/c3ccc(O)cc3)C(O)C(O)C12 (configuration not stated)
inactive: Potency [1] | Potency [2] | Potency [3]

CC(NC(=O)c1ccccc1N)C(=O)O (configuration not stated)
inactive: Potency [1] | Potency [2] | Potency [3]

OC[C@H]1O[C@@H](OCc2ccccc2)[C@H](O)[C@@H](O)[C@@H]1O
inactive: Potency [1] | Potency [2] | Potency [3]

CC1=C(CC/C(C)=C/C(=O)O)[C@@]2(C)CCCC(C)(C)C2CC1=O (some centres not stated)
inactive: Potency [1] | Potency [2] | Potency [3]

NC(Cc1c[nH]c2ccc(O)cc12)C(=O)O (configuration not stated)
inactive: Potency [1] | Potency [2] | Potency [3]

COc1c(O[C@@H]2O[C@H](CO)[C@@H](O)[C@H](O)[C@H]2O)c(CCC(=O)O)cc2ccoc12
inactive: Potency [1] | Potency [2] | Potency [3]

C=C(CCO)C(=O)OCC1OCC(OC(=O)C(=C)CCO[C@@H]2O[C@H](COC(=O)C(=C)CCO[C@@H]3O[C@H](CO)[C@@H](O)[C@H](O)[C@H]3O)[C@@H](O)[C@H](O)[C@H]2O)C(O)C1O (some centres not stated)
inactive: Potency [1] | Potency [2] | Potency [3]

CC(C)=CCC[C@](C)(O[C@@H]1O[C@H](CO)[C@@H](O)[C@H](O)[C@H]1O)[C@H]1CC[C@]2(C)[C@@H]1[C@H](O)CC1[C@@]3(C)CC[C@H](O)C(C)(C)C3[C@@H](O[C@@H]3O[C@H](CO)[C@@H](O)[C@H](O)[C@H]3O[C@@H]3O[C@@H](C)[C@H](O)[C@@H](O)[C@H]3O)C[C@]12C (some centres not stated)
inactive: Potency [1] | activity change, negative = viability loss [2] -2.5% [at 9.23 µM] | activity change, negative = cell killing [3] -9.19% [at 9.23 µM]

C=C1CC23CC1CCC2C12OC(=O)C(C)(C(O)CC1O)C2C3C(=O)O (configuration not stated)
inactive: Potency [1] | Potency [2] | Potency [3]

CC1(C)C=Cc2c(ccc3c2N=C2C(C)(C)[C@@H]4C[C@]56CCCN5C(=O)[C@@]4(C[C@]23O)NC6=O)O1
inactive: Potency [1] | Potency [2] | Potency [3]

CN(C)C(=O)C(O)C(Cc1ccccc1)NC(=O)c1cc2cc(Cl)ccc2[nH]1 (configuration not stated)
inactive: Potency [1] | Potency [2] | Potency [3]

COC(=O)[C@]1(C)CCC[C@@]2(C)C(=O)CC[C@H]3C(=O)C=C(CC[C@@H]21)C3O (some centres not stated)
inactive: Potency [1] | Potency [2] | Potency [3]

C/C=C/C=C/C=C/C(=O)OC1C=C2C(O)OC(=O)[C@]2(O)[C@@]2(C)CCCC(C)(C)[C@H]12 (some centres not stated)
inactive: Potency [1] | Potency [2] | Potency [3]
